Test results taken from PubChem BioAssay.
Records with an inconclusive call do not appear. The source made the active and inactive calls.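 How the source made its calls, unless noted: active means growth inhibition above 25% in both replicates, a cutoff set 3 SD above the mean; inconclusive means above 25% in only one replicate; inactive means the rest.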

What was measured:
[1] = reducers of endogenous Her2 protein level, primary screen, SKBR3 breast tumor cells, AlphaScreen, ATP viability (AID 461;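 active means Her2 level under about 52% in both replicate screens, with viability over 70% of control, limit read from the data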;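 on Her2 level: lower value means less Her2 protein in the cells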;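 on viability: percent of carrier control wells set as 100% viability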); details: 18-24 h, measured here: SKBR3 viability, ATP luminescence, at 10 µM
[2] = biological target: Receptor tyrosine-protein kinase erbB-2 (Homo sapiens) (UniProt P04626); test: as above; details: 18-24 h, at 10 µM, stronger effect = lower value
Chain of Receptor tyrosine-protein kinase erbB-2 (Homo sapiens) (P04626 whole entry, looked up): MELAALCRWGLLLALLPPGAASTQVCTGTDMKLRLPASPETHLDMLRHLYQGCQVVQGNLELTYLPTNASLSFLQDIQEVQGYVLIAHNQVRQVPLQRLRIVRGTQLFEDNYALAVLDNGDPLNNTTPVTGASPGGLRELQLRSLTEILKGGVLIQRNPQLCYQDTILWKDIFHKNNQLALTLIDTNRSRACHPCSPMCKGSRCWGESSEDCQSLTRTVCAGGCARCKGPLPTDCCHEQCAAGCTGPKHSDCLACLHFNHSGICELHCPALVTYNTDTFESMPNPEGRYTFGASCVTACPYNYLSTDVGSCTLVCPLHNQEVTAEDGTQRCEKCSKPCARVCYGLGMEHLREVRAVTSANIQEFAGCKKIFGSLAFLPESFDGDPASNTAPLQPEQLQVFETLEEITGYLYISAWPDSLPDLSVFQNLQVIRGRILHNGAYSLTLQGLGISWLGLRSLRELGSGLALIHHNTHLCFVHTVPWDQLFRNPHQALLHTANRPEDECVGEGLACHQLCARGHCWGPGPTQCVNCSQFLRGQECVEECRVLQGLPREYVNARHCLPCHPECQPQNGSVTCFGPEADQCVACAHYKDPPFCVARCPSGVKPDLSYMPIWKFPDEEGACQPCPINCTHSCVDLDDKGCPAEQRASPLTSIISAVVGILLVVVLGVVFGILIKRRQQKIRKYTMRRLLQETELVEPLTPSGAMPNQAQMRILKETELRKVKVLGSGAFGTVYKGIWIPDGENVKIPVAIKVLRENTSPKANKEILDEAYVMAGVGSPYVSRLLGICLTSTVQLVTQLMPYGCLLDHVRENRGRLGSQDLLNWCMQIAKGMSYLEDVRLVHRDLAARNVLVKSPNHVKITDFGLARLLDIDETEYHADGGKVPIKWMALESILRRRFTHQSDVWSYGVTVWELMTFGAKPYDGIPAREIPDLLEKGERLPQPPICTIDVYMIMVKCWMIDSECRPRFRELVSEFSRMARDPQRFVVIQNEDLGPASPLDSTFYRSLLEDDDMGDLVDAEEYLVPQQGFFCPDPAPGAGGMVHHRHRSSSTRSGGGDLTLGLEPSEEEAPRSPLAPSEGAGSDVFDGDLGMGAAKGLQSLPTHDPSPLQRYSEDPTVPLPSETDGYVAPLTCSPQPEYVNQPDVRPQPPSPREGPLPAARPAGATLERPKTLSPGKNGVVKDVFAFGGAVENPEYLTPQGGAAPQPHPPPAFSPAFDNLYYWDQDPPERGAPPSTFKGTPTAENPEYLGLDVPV

[3] = SK-BR-3 cell growth inhibitors, pilot screen, 24 h, human (AID 572;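 active means viability at or below 10% of carrier control in both of two separate runs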;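 further: compound exposure lasted between 18 and 24 h rather than exactly 24 h; 100% = carrier-treated control wells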); details: SK-BR-3 viability, CellTiter-Glo luminescence, at 10 µM, stronger effect = lower value
[4] = HUVEC growth inhibition – cell-based, human, primary screen (AID 575;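 active means viability at or below 30% in both replicate assays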;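 further: 100% = median of untreated cell wells with 0.1% DMSO on each plate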); details: HUVEC proliferation, CellTiter-Glo luminescence, 72 h; at 10 µM; stronger effect = lower value
[5] = growth inhibitors of H69AR lung tumor, primary screen, human, duplicate replicates (AID 580;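 active means viability at or under a set limit in both replicates, limit being median viability minus 3 SD, cut at about 48% in these data, passing the limit was not always enough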;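 further: 100% = mean luminescence of untreated wells and 0% = no signal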); details: H69AR lung tumor cells viability, ATP luminescence, 72 h; at 10 µM; stronger effect = lower value
[6] = reversal of MRP1-mediated doxorubicin resistance, pilot screen, H69AR cells, doxorubicin co-treatment (AID 601;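 active means viability loss from added drug above about 55%, and viability with drug at most 40%, in both replicates, limit read from the data, passing the limit was not always enough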); details: CellTiter-Glo, 72 h, at 10 µM; for differential viability (reversal): stronger effect = higher value
[7] = 384-well plate pilot, post-Golgi transport modulator project, inhibition of yeast transport mutant growth (AID 636; in the data active means inhibition above about 31%); details: absorbance 615 nm, about 18 h, stronger effect = higher value
[8] = growth suppression of yeast trafficking mutant, preliminary HTS, modulators of trafficking downstream of Golgi apparatus project, 1536-format plate, OD 615 nm (AID 637; in the data active means inhibition above about 30%); details: yeast transport mutant growth, absorbance 615 nm, 18 h; stronger effect = higher value
[9] = OD615 S. cerevisiae growth inhibition, permissive medium, pilot counter-assay, permissive growth control for S. cerevisiae lifespan shortening project (AID 705); details: OD615, 24 h, at 10 µM, stronger effect = higher value
[10] = Restrictive medium S. cerevisiae growth inhibition, OD615, pilot screen of yeast lifespan reduction project, restrictive growth control (AID 706;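 active means growth inhibition above a set limit, 3 SD over mean compound inhibition, in both replicates, cut at about 43% in these data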;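 further: modified DeaD lifespan yeast strain shifted to restrictive glucose medium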); details: OD615, 48 h, at 10 µM, stronger effect = higher value
[11] = viability gain of MRP-1-high H69AR cells under doxorubicin, pilot screen, MRP-1 activator project, CellTiter-Glo, duplicate (AID 807;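 active means viability increase at or above a cutoff of the median across tested compounds plus 3 SD, cut at about 8.5% in these data, passing the limit was not always enough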;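 further: compound pretreatment 18-22 h then 72 h combined with doxorubicin; 0% = doxorubicin alone and 100% = vehicle without doxorubicin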); details: H69AR viability with doxorubicin, CellTiter-Glo luminescence; at 10 µM; stronger effect = higher value
[12] = growth suppression of beta-catenin knockout HCT116, pilot screen, human colon tumor cells (AID 823;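 active means cell viability at or below a set limit in both duplicate runs, the limit being the all-compound median minus 4 SD, cut at about 23% in these data, passing the limit was not always enough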;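 further: 0% = wells killed by 20 µM Hyamine and 100% = untreated DMSO cell wells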); details: CellTiter-Glo, 60 h, at 10 µM, stronger effect = lower value
[13] = growth suppression of PTEN-deleted HCT116, pilot screen, cell-based, HCT116 clonal line, CellTiter-Glo (AID 824;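 active means viability at or below 27.92% in each of two runs, the all-compound median minus 4 SD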;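 further: 0% = 20 µM Hyamine control and 100% = vehicle cell control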); details: 60 h, at 10 µM, stronger effect = lower value
[14] = inhibitors of the yeast RAM network, pilot screen, dse1pr::URA3 reporter, 5-FOA selection (AID 869;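 active means inhibition over a set limit, the all-compound mean plus 3 SD, in both replicate runs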;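 further: 0% = DMSO wells with no growth and 100% = 10 µM 1-NA-PP1 with full growth; RAM network block rescues cells from 5-FOA so hits raise OD615 growth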); details: S. cerevisiae dse1pr::URA3 5-FOA growth, OD615, 2 d; at 10 µM; stronger effect = higher value; strain carries analog-sensitive mutant Cbk1 kinase
[15] = RAM signaling pathway blockade in yeast – S. cerevisiae, Pdr1DBD-CYC8 efflux-inhibited sensitized strain, primary screen (AID 1298;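 active means RAM network inhibition above 8.4% in each of two replicates, 3 SD over the compound average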;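 further: 0% = DMSO untreated cells without growth and 100% = 10 µM 1-NA-PP1 full growth; higher means more yeast growth rescued from 5-FOA killing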); details: S. cerevisiae cbk1-as DSE1-URA3 strain, 5-FOA growth OD615, 2 d; at 50 µM; stronger effect = higher value
[16] = H69AR cells + 2 uM doxorubicin, measured here: viability with 2 uM doxorubicin, stronger effect = lower value
[17] = H69AR cells, compound alone cytotoxicity

| SMILES | viability [1] [%] | Her2 level [2] | viability [3] | viability [4] | viability [5] | differential viability (reversal) ([6]; H69AR cells + 2 uM doxorubicin) | viability [6, 16] [%] | viability [6, 17] [%] | inhibition [7] | inhibition [8] | growth inhibition [9] | growth inhibition [10] | viability increase [11] | viability [12] | viability [13] | inhibition [14] | RAM network inhibition [15] |
| --- | --- | --- | --- | --- | --- | --- | --- | --- | --- | --- | --- | --- | --- | --- | --- | --- | --- |
| CC1CCCCC1NC(=O)Cn1ncc2ccccc21 (centres undefined) | 104 | 104% (inactive) | 104% (inactive) | 82.1% (inactive) | 90.4% (inactive) | 4.98% (inactive) | 85.4 | 90.4 | -2.93% (inactive) | 0.33% (inactive) | -12.1% (inactive) | -9.67% (inactive) | -1.21% (inactive) | 98.6% (inactive) | 95.7% (inactive) | 1.98% (inactive) | 0.04% (inactive) |
| CCn1cc(SCC(=O)Nc2cc(C)on2)c2ccccc21 | 110 | 84% (inactive) | 110% (inactive) | 89.4% (inactive) | 84% (inactive) | 3.56% (inactive) | 80.5 | 84 | -4.13% (inactive) | -1.15% (inactive) | -5.85% (inactive) | -7.99% (inactive) | 1.09% (inactive) | 92.3% (inactive) | 92.3% (inactive) | 1.87% (inactive) | 2.85% (inactive) |
| O=C1c2ccccc2C(Nc2cccnc2)N1Cc1ccccc1Cl (centres undefined) | 93 | 91% (inactive) | 93% (inactive) | 94.9% (inactive) | 86.3% (inactive) | -16% (inactive) | 102 | 86.3 | -3.2% (inactive) | -3.5% (inactive) | -5.58% (inactive) | 10.4% (inactive) | -3.57% (inactive) | 102% (inactive) | 99.2% (inactive) | 0.17% (inactive) | 0.57% (inactive) |
| COc1cccc(-n2c(SCC(=O)N3CCCC3)nc3c([nH]c4ccccc43)c2=O)c1 | 83 | 80.5% (inactive) | 83% (inactive) | 74.5% (inactive) | 76.1% (inactive) | -1.79% (inactive) | 77.9 | 76.1 | -5.2% (inactive) | -1.83% (inactive) | -8.48% (inactive) | -21.2% (inactive) | -6.23% (inactive) | 90.3% (inactive) | 85.7% (inactive) | 1.42% (inactive) | 7.87% (inactive) |
| COC(=O)Cc1cc(=O)[nH]c(Nc2nc3ccccc3o2)n1 | 104 | 99.5% (inactive) | 104% (inactive) | 74.6% (inactive) | 78.3% (inactive) | 8.41% (inactive) | 69.8 | 78.3 | -1.03% (inactive) | -3.33% (inactive) | 3.62% (inactive) | 1.2% (inactive) | -2.4% (inactive) | 102% (inactive) | 97.9% (inactive) | 1.03% (inactive) | 5.31% (inactive) |
| O=C(Cn1nc(Cc2cccnc2)c2ccccc2c1=O)NCC1CCCO1 (centres undefined) | 122 | 111% (inactive) | 122% (inactive) | 99.2% (inactive) | 92.2% (inactive) | -3.21% (inactive) | 95.4 | 92.2 | -3.33% (inactive) | 3.5% (inactive) | -1.69% (inactive) | 6.33% (inactive) | -1.12% (inactive) | 105% (inactive) | 99.1% (inactive) | 1.01% (inactive) | 5.65% (inactive) |
| COc1ccc(C(=O)NCC(=O)NC2=NCCS2)cc1 | 100 | 104% (inactive) | 100% (inactive) | 120% (inactive) | 102% (inactive) | 10.7% (inactive) | 91 | 102 | -4.67% (inactive) | 0.33% (inactive) | -1.83% (inactive) | -4.44% (inactive) | -1.93% (inactive) | 102% (inactive) | 98.1% (inactive) | 1.56% (inactive) | 2.03% (inactive) |
| Cc1ccccc1-c1nc(CN2CCC(C(=O)N3CCC(C(N)=O)CC3)CC2)c(C)o1 | 108 | 104% (inactive) | 108% (inactive) | 105% (inactive) | 89.5% (inactive) | 4.8% (inactive) | 84.7 | 89.5 | -5.73% (inactive) | 4.67% (inactive) | -8.16% (inactive) | 3.29% (inactive) | -2.4% (inactive) | 92.8% (inactive) | 99.2% (inactive) | 1.07% (inactive) | 2.99% (inactive) |
| CCOc1ccc2nc(N3CCC(C(=O)N4CCN(C5CCCCC5)CC4)CC3)sc2c1 | 83 | 83.5% (inactive) | 83% (inactive) | 98.6% (inactive) | 95.7% (inactive) | 8.46% (inactive) | 87.2 | 95.7 | -1.33% (inactive) | -4.1% (inactive) | -0.545% (inactive) | 8.85% (inactive) | -3.43% (inactive) | 55.6% (inactive) | 70.3% (inactive) | 1.22% (inactive) | 0.6% (inactive) |
| Cc1ccc(-n2ncc3c(=O)[nH]c(SC(C)C)nc32)cc1 | 93 | 104% (inactive) | 93% (inactive) | 84.9% (inactive) | 80.1% (inactive) | 11.3% (inactive) | 68.7 | 80.1 | -4.4% (inactive) | -6% (inactive) | -3.77% (inactive) | -5.77% (inactive) | -3.9% (inactive) | 98.4% (inactive) | 87.4% (inactive) | 3.35% (inactive) | 4.11% (inactive) |
| Cn1nnnc1SCC(=O)N1CCN(c2ccccc2)CC1 | 94.5 | 122% (inactive) | 94.5% (inactive) | 97.4% (inactive) | 87.7% (inactive) | 8.86% (inactive) | 78.8 | 87.7 | 1.92% (inactive) | -6.33% (inactive) | -0.355% (inactive) | -1.68% (inactive) | -0.97% (inactive) | 93.1% (inactive) | 99.6% (inactive) | 0.735% (inactive) | 1.14% (inactive) |
| COc1cc(/C=N/n2cnnc2)ccc1OCC(=O)N1CCOCC1 | 84 | 93.5% (inactive) | 84% (inactive) | 99.5% (inactive) | 93% (inactive) | -6.64% (inactive) | 99.6 | 93 | -0.9% (inactive) | -1.17% (inactive) | -6.31% (inactive) | -6.25% (inactive) | -2.75% (inactive) | 104% (inactive) | 98.9% (inactive) | 2.55% (inactive) | 6.03% (inactive) |
